# Measurements published in ChEMBL document CHEMBL3988442, “University of Dundee, Small-Polar-MMV Screening Library” (2021).
# Out of some 48,000 compounds screened, about 13,000 (27%) showed an effect of 50% or more. Some of the results follow.
# Test system: Wolbachia pipientis
# Test: Anti-Wolbachia Cell-Based Screen
# Assay type: functional
# Design: scale not given: in the data most compounds retested in dose-response had high values
# Conditions: 5 µM
row,Compound,Percent Effect
1,CCN1CC(C(=O)NCc2ccnc(-n3ccnc3C)c2)CC1=O (centres undefined),5.504%
2,CN(CC(=O)NS(=O)(=O)c1cccs1)Cc1ccccc1,-0.04031%
3,CC(NC(=O)c1cccc(CN2CCN(C)CC2)c1)c1ccccn1 (centres undefined),-0.367%
4,CN1CCC(NC(=O)Cc2csc(C(C)(C)C)n2)CC1,-5.316%
5,CCn1cc(CNCC(c2ccc(C)s2)N2CCOCC2)cn1 (centres undefined),13.07%
6,CNc1cnc(CC2COCCN(Cc3cccc(C)n3)C2)cn1 (centres undefined),107%
7,CC(=O)N1CCC(N2CCN3C(=O)N(Cc4ccccn4)C[C@H]3C2)CC1,-4.667%
8,Cc1cc(C)nc(Nc2cccc(C3CCCN(C)C3)n2)n1.O=CO (centres undefined),-4.261%
9,Cc1cnc(CNC(=O)[C@@]23CCO[C@@H]2CCN(c2ncccn2)C3)cn1,105.8%
10,COc1ccccc1OCCCN1C(=O)CCNC1=O,100.1999%
11,Cc1cc(C(=O)N2C[C@@H]3COC[C@]3(CN(C)C)C2)c(C)o1.O=C(O)C(F)(F)F,-9.437%
12,CCCn1ncc(-c2ccnc(NC3CC(C)(C)NC(C)(C)C3)n2)c1C,10.1%
13,COCC1CCCN(C(=O)c2ccccc2NCc2cccnc2)C1 (centres undefined),97.72%
14,CC(=O)C(Cc1ccccc1)NC(=O)CSc1nccn1C1CC1 (centres undefined),4.235%
15,O=C(CC1COCCN1C(=O)c1cscn1)c1ccccc1 (centres undefined),5.406%
16,CCOC(=O)C1CCCCN1Cc1c[nH]nc1-c1ccc(F)cc1F (centres undefined),-25.87%
17,C=C(C)COc1ccccc1CNCCc1c[nH]cn1,-1.538%
18,CCSCc1ccc(C(=O)N2CCCN(CC)CC2)cc1,93.96%
19,O=C(NCCOc1ccc(F)c(F)c1)NCc1ccncc1,-13.71%
20,Cc1nn(C)c(N2CCOCC2)c1CNCC1CCS(=O)(=O)C1 (centres undefined),-15.3%
21,Cn1nc(C2CC2)c2c1NC(=O)CC2c1cc(CN2CCCC2)cs1 (centres undefined),-26.2%
22,N#Cc1c(Cl)nsc1NCc1ccc(N2CCC(CO)CC2)cc1,-1.187%
23,CCOCCNc1nc(C2CCCC2)nc2c1cnn2C,-2.506%
24,CC(NC(=O)N1CCSC(C)(C)C1)c1noc(-c2ccccc2)n1 (centres undefined),-9.511%

row,Compound,Percent Effect
1,COCCN1CCCC(c2ncc(C(=O)N(C)C)c(C)n2)C1 (centres undefined),128.7%
2,CNC(=O)CN1CCC(NC(=O)N(C)Cc2cc(C)on2)CC1,7.433%
3,CN(C)c1ccc2c(c1)CN(C(=O)c1ccnnc1)C2c1cnco1 (centres undefined),-12.4%
4,Cn1ccnc1CN1CCC2(CC1)COC2.O=C(O)C(F)(F)F,97.83%
5,Cc1cnccc1NC(=O)CCc1ccsc1,-8.034%
6,CC(C)OCCSc1nnnn1C1CCOCC1,-9.456%
7,O=C(O)C(F)(F)F.O=C(c1ccco1)N1C[C@@H]2CN(c3ccccn3)C[C@@H]2C1,-23.25%
8,O=C(c1cc2c([nH]c1=O)CCC2)N1CCCC1c1ccccc1 (centres undefined),-12.47%
9,CS(=O)(=O)CCCOc1cccc(-n2ccnc2)c1,0.659%
10,COc1ccccc1C(C)N1CCN(S(=O)(=O)N(C)C)CC1 (centres undefined),-4.471%
11,CNc1ncccc1CN1CCN(C)CC(C(N)=O)C1 (centres undefined),105.8%
12,Cc1ccoc1C(=O)N1CCO[C@H]2[C@H](OCCN(C)C)CC[C@@H]21.O=C(O)C(F)(F)F,-19.8%
13,CN(CCO)Cc1nnc(C2CCN(C(=O)C3CCOCC3)CC2)n1C,-7.962%
14,CCN(CC)CC(=O)NCCc1csc(N2CCCC2)n1,7.841%
15,O=c1cc(CN2CCCC2)nc2n1CCCN(CC1CC1)C2,112.4%
16,CCCSCC(=O)N1C[C@@H](NC(C)=O)[C@H](c2ccc(OC)cc2)C1,13.13%
17,Cc1cc(C)nc(NC2CCc3nc(C)nn3C2)n1 (centres undefined),12.23%
18,CC(C)NC(=O)N1CCC2(COCc3cnc(-c4ccccc4)nc32)C1 (centres undefined),-4.544%
19,CC(Cc1ccc(C(F)(F)F)cc1)C(=O)N1CCCS1(=O)=O (centres undefined),-11.51%
20,CCc1ccc2nc(NCCCN(CCO)CCO)cc(C)c2c1,14.19%
21,CC(C)N1CCC(Cc2cncc(-c3cccc(C(=O)O)c3)n2)C1 (centres undefined),113.7%
22,CC(C)c1csc(C2CCCN(C(=O)c3ncccn3)C2)n1 (centres undefined),1.009%
23,CSC(C)(C)CNC(=O)NCCC1CCN(C)CC1,0.9558%
24,O=C(O)C(F)(F)F.O=C1N(c2ccsc2)CCC12CCCN(CC1CC1)C2 (centres undefined),0.74%

row,Compound,Percent Effect
1,O=C(Nc1cc(C2CCOCC2)[nH]n1)c1cc[nH]n1,-3.397%
2,COCC(=O)NCCc1ccc(I)s1,-6.07%
3,Cc1cc(C(=O)N2CCc3c(ncn3CCc3ccccc3)C2)on1,8.742%
4,CCOCCCNC(=O)c1cc(C(C)C)nc(N2CCCCCC2)n1,4.863%
5,Cc1csc(C2CCCCN2C(=O)CN(C)Cc2ccccc2)n1 (centres undefined),-0.5019%
6,O=C(NCc1ccco1)[C@H]1C[C@H]2OCC[C@H]2N(S(=O)(=O)C2CC2)C1,-11.11%
7,CC(C)NS(=O)(=O)c1ccccc1CNCc1cccc(O)c1,-3.142%
8,COc1ccc(-c2cc[nH]n2)cc1CNC1CCCC1,-3.837%
9,COc1ccc(CNC(=O)C(NC(=O)Cc2ccccc2)C(C)C)cn1 (centres undefined),88.86%
10,CC(=O)c1ccc(C(=O)N2CCCCC2c2nc[nH]n2)cc1 (centres undefined),-8.755%
11,O=C(NCc1cnn2cccnc12)c1cccc(CC2CCNCC2)c1,4.069%
12,CN(C)C(CNC(=O)OCC(F)(F)F)c1ccsc1 (centres undefined),23.12%
13,CCOCCC(=O)N1CCCCC1CCn1cccn1 (centres undefined),-10.55%
14,O=C(c1cc(=O)[nH][nH]1)N1CCCC2(CCC(=O)N(C3CCCC3)C2)C1 (centres undefined),-4.852%
15,CC(C)(O)C1CCN(C(=O)Nc2nc(-c3ccccc3)ns2)CC1,6.519%
16,Cc1nc2cc(C(=O)N3CCCC(n4cncn4)C3)ccc2n1C (centres undefined),-4.268%
17,COc1ccccc1N1CCC(CNCc2cccc(O)c2)C1 (centres undefined),-3.366%
18,CC(=O)NC1CCN(c2nc(N)nc3c2CCCC3)C1 (centres undefined),13.41%
19,CCn1c(SCC(N)=O)nnc1-c1csc2c1CCCC2,115.1%
20,CCCc1n[nH]c(C2CN(C(=O)c3cc(C4CC4)on3)CCO2)n1 (centres undefined),114.4%
21,CCC1COCCN1C(=O)CNC(=O)c1ccc2c(c1)CCC2 (centres undefined),-1.675%
22,CN(C)C(=O)CN1CCN(Cc2coc(-c3cccc(F)c3)n2)CC1,102.1%
23,CN(C)C(C(=O)NCC1(C)COC1)c1cccc(F)c1 (centres undefined),3.319%
24,CN1[C@H]2CC[C@@H]1CN(C(=O)c1nnc3n1CCCC3)CC2,1.056%

row,Compound,Percent Effect
1,Cc1nc(O)cc(CCNC(=O)CN2CCCCCC2)n1,-0.8715%
2,Cn1ncc(N2CCC(CNC(=O)[C@@H](N)C3CCCCC3)CC2)cc1=O,-13.96%
3,CC1(C(=O)NCCN2CCCCC2)CCCN1C(=O)c1ccccc1 (centres undefined),0.8057%
4,CCC(NC(=O)c1ccco1)c1nc(C(F)(F)F)cs1 (centres undefined),-6.981%
5,Cc1cc(C[C@@H]2CCC[C@H]2NCc2c[nH]nc2-c2ccccc2)on1.O=C(O)CC(O)(CC(=O)O)C(=O)O,114%
6,Cc1cc(CN2CCN(c3nn4cc(C)nc4s3)CC2)on1,9.459%
7,Cc1c(C(=O)N2CCC(c3nc(C)n4ccsc34)CC2)cnn1C,112.4%
8,CS(=O)(=O)N1CCc2sc(C(=O)NCc3ccccc3)cc21,99.89%
9,Cc1ccc(NC2CCN(C(=O)CCc3ccccc3)CC2)nn1,109.9%
10,CCSCCC(C)N(C)C(=O)c1cc(C)on1 (centres undefined),-12.53%
11,Cc1nn(C)c(Cl)c1S(=O)(=O)N(CC(N)=O)CC(C)C,-2.815%
12,O=C(O)C(F)(F)F.O=C(O)C(F)(F)F.O=C(c1ccncc1)N1CCN2C[C@H](Oc3cccc(F)c3)C[C@H]2C1,3.231%
13,COc1ccc(C(=O)N2CCC(C3CCN(c4ncccn4)CC3)C2)o1 (centres undefined),-7.407%
14,CN(C)C(C(=O)N1CC(Oc2ccccc2F)C1)c1ccccc1F (centres undefined),-4.147%
15,Nc1nc2nc(C3CCN(C(=O)c4cscn4)C3)ccc2s1 (centres undefined),104%
16,CCc1ccc(CNc2cc(N3CCCC3CO)ncn2)s1 (centres undefined),110.8%
17,CC1CN(CC(=O)N2CCCC2)CCN1c1ccc2nncn2n1 (centres undefined),-2.378%
18,CCOc1ncccc1C(=O)NC1CCCN(c2ncccn2)C1 (centres undefined),120.7%
19,Cc1nc(CN2CCN(Cc3cc4n(n3)CCNC4)CC2)cs1,-7.4%
20,O=C(NCC(O)c1ccc(F)c(F)c1)c1cccnc1O (centres undefined),-2.059%
21,CC(=O)NC(Cc1c[nH]c2cc(F)ccc12)C(=O)Nc1nonc1C (centres undefined),-8.72%
22,Cn1cnnc1C1CCCN(C(=O)c2ccc3c(c2)OCCO3)C1 (centres undefined),-7.071%
